Laboratory results from PubChem BioAssay (NCI).
About 79,000 compounds went through this panel and 15% of them were active in at least one assay; those are over-represented in the sample as a whole. No stated cut-off is given here; in the data, active means growth inhibition above about 70%; inactive means the rest.

Legend:
[1] = NCI Yeast Anticancer Drug Screen. Data for the rad50 strain (AID 155);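 further: 0% = growth of vehicle-only cultures of the same strain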; details: S. cerevisiae rad50 strain growth inhibition; at 50.0 µM; active compounds read high
Method in brief: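 Cells are treated with compound, grown, and their growth is then scored against vehicle-only cultures of the same repair-deficient yeast strain.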

[2] = NCI Yeast Anticancer Drug Screen. Data for the mec2-1 strain (AID 157); details: S. cerevisiae mec2-1 strain, at 50.0 µM, active compounds read high
Method in brief: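 Yeast mec2-1 mutant treated with compound. Readout: growth inhibition vs vehicle controls.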

[3] = NCI Yeast Anticancer Drug Screen. Data for the sgs1 mgt1 strain (AID 161);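 further: 0% = growth of cultures given vehicle only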; details: S. cerevisiae sgs1 mgt1 strain, at 50.0 µM, active compounds read high
Method in brief: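 Inhibition of yeast growth, normalised to vehicle-treated controls, is reported for a strain bearing genetic alterations in DNA damage repair.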

[4] = NCI Yeast Anticancer Drug Screen. Data for the cln2 rad14 strain (AID 165);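 further: 0% = growth equal to vehicle treated cultures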; details: S. cerevisiae cln2 rad14 strain, at 50.0 µM, active compounds read high
Method in brief: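 cln2 rad14 yeast strain; compound exposure; growth inhibition read vs vehicle controls.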

[5] = NCI Yeast Anticancer Drug Screen. Data for the bub3 strain (AID 167); details: S. cerevisiae bub3 mutant strain, at 50.0 µM, active compounds read high
Method in brief: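 Part of a panel of yeast mutants defective in DNA damage repair or cell cycle regulation. Each strain is grown with compound, and inhibition is calculated relative to solvent-treated cultures.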

[6] = NCI Yeast Anticancer Drug Screen. Data for the mlh1 rad18 strain (AID 175); details: S. cerevisiae mlh1 rad18 strain growth inhibition; at 50.0 µM; active compounds read high
Method in brief: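 Yeast w/ defined DNA-repair lesions; compound exposure; growth vs vehicle controls → % inhibition.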

Measured: growth inhibition

CC(C)(C#N)C(C)(C)c1cnc2ccccc2c1
inactive: [1] 15.2% | [2] -7.15% | [3] -9.4% | [4] -52.5% | [5] -2.25% | [6] -12.4%

CC1(C)Cc2oc(=Nc3ccccc3)n(-c3ccccc3)c(=O)c2C1
inactive: [1] 9.95% | [2] 2.15% | [3] 1.9% | [4] -13.2% | [5] 4.6% | [6] 0.15%

N#Cc1c(N)nc2c3c1NC(=O)C(C(N)=O)C3c1ccccc1O2 (stereo unspecified)
inactive: [1] 6.1% | [2] -3.15% | [3] 5.95% | [4] 2% | [5] -2.6% | [6] -22.4%

CCCNC(=O)Oc1ccccc1C(N)=O
inactive: [1] -3.35% | [2] -20.1% | [3] -4.4% | [4] -44% | [5] 8% | [6] -5.75%

O=c1oc2ccccc2c2ccccc12
inactive: [1] -2.8% | [2] -9.55% | [3] -16.5% | [4] -5.95% | [5] 1.25% | [6] -7.8%

CC(C)CNc1ncnc2c1cnn2C
inactive: [1] -1.65% | [2] 2.9% | [3] -1.65% | [4] -3.15% | [5] 9.8% | [6] -8.45%

COc1cccc(CCO)c1OC
inactive: [1] 1.3% | [2] -13.2% | [3] 10.9% | [4] -10.4% | [5] 5.2% | [6] 10.9%

CCCSc1ccc([N+](=O)[O-])cc1[N+](=O)[O-]
inactive: [1] 31.8% | [2] -5.6% | [3] 25.2% | [4] 1% | [5] -5.35% | [6] 32.8%

NC(CSC(c1ccccc1)(c1ccccc1)c1ccc(C(=O)O)cc1)C(=O)O (stereo unspecified)
inactive: [1] 54.2% | [2] -4.1% | [3] 18.5% | [4] 15.5% | [5] 2.2% | [6] 9.85%

CCCCN(CCCC)CC(O)c1cc(-c2ccc(Cl)cc2)nc2c(Cl)cc(Cl)cc12 (stereo unspecified)
inactive: [1] 26.4% | [2] 5.05% | [3] 10.3% | [4] 18.1% | [5] 0.45% | [6] 28.9%

O=C[C@H](O)CO
inactive: [1] 26.4% | [2] -20.1% | [3] 17.2% | [4] -1.8% | [5] 8.8% | [6] 17.4%

O=S(=O)(c1ccccc1)c1cccc2c1NCCC2
inactive: [1] 34.9% | [2] -1.75% | [3] 34.4% | [4] 8.4% | [5] 62.3% | [6] 43.6%

Cc1ccc(NC(=O)C(=O)C(C#N)c2nc(-c3ccc(-c4ccccc4)cc3)cs2)c(C)c1 (stereo unspecified)
inactive: [1] 8% | [2] -2.75% | [3] 19.4% | [4] 28.4% | [5] 4.75% | [6] -10.1%

O=C1CC(O)(c2ccccc2)C(c2ccccc2)=C1c1ccccc1 (stereo unspecified)
inactive: [1] 29.8% | [2] 21.4% | [3] 14.3% | [4] 32.7% | [5] -2.15% | [6] 36.8%

N#C/C(=C1\OC(N)=C(c2ccc(Cl)cc2)C1=O)c1ccc(Cl)cc1
inactive: [1] 2.9% | [2] -8.45% | [3] 6.8% | [4] 18.4% | [5] 2.15% | [6] 9.2%

NC(=O)N1CCc2ccccc2C1c1ccccc1 (stereo unspecified)
inactive: [1] -2.95% | [2] -12.7% | [3] -7.55% | [4] -14.4% | [5] 9.25% | [6] -21.4%

N#C/C(=C/O)c1ccccc1
inactive: [1] 1.65% | [2] 4.4% | [3] -0.75% | [4] 3.1% | [5] 5.6% | [6] -13.7%

C=C(Cl)C(Cl)(CBr)CCC(Br)C(C)(C)Cl (stereo unspecified)
inactive: [1] 20.6% | [2] 41% | [3] 51.5% | [4] 22.4% | [5] 42.6% | [6] -22.8%

C=CCCCCCCCCC(=O)N1CCN(C)CC1
inactive: [1] 46.1% | [2] -14% | [3] 9.1% | [4] 16.6% | [5] -5.25% | [6] 27.6%

CN(C)c1ccc(CC2Cc3ccccc3C2O)cc1 (stereo unspecified)
inactive: [1] 6.75% | [2] -6.55% | [3] 10.2% | [4] -11.7% | [5] 12.3% | [6] 5.9%

CC(O)(c1ccc(Cl)cc1)c1ccc(Cl)cc1
inactive: [1] -4.05% | [2] -18.9% | [3] 1.2% | [4] -52.6% | [5] -8.75% | [6] -15.8%

OC(c1ccccc1)(c1ccccc1)c1nc2ccccc2[nH]1
inactive: [1] 2.7% | [2] -1.75% | [3] 14.2% | [4] -19.8% | [5] -0.1% | [6] -0.9%

Cc1cc2c(=O)[nH]c(=S)[nH]c2cn1
inactive: [1] 8% | [2] 7% | [3] -11.4% | [4] -0.35% | [5] 6.8% | [6] -3.6%

CC(=O)OC1CCC2(C)C(=CCC3C2CCC2(C)C(/C(C)=N/NC(N)=S)=CCC32)C1 (stereo unspecified)
inactive: [1] 58.8% | [2] 55.4% | [3] 67.6% | [4] 49.6% | [5] 37.7% | [6] 54.1%

CC(=O)N(C)C
inactive: [1] -9.9% | [2] -2.05% | [3] 12.9% | [4] 6% | [5] -2.3% | [6] -6.5%

C#CCOC(=O)[C@@H](C)c1ccc2cc(OC)ccc2c1
inactive: [1] 11.2% | [2] 4.25% | [3] 52.3% | [4] 17.4% | [5] 36.6% | [6] 43%

CN(C)C(=O)Sc1ccc([N+](=O)[O-])cc1Cl
inactive: [1] 15.4% | [2] 4.6% | [3] 5.7% | [4] 14.6% | [5] -4.3% | [6] 16.8%

COc1cccc(OC(=O)Nc2cccc(Cl)c2)c1
inactive: [1] 38.2% | [2] 38.4% | [3] 49.4% | [4] 38.8% | [5] 41.5% | [6] 51.6%

O=c1ccn(C2OC(CF)C(O)C2O)c(=O)[nH]1 (stereo unspecified)
inactive: [1] 1.8% | [2] -2.85% | [3] -1.4% | [4] 9.05% | [5] 0.7% | [6] -9.9%

O=C(c1ccccc1)C1Nc2ccc(Cl)cc2C2C=CCC12 (stereo unspecified)
inactive: [1] -1.2% | [2] -7.75% | [3] 6.4% | [4] -7.95% | [5] -0.35% | [6] 14.8%

NCCCNCCCCNC(=O)C(O)NC(=O)CCCCCCN=C(N)N (stereo unspecified)
inactive: [1] -2.7% | [2] -11.2% | [3] -2.05% | [4] 11.4% | [5] 3.4% | [6] -1.6%

CCOC(=O)C(=CNC(=S)Nc1ccc(Cl)c(Cl)c1)C(=O)OCC
inactive: [1] 53.5% | [2] 39.5% | [3] 59.7% | [4] 45.6% | [5] 39% | [6] 67.5%

C=C1CCC1
inactive: [1] 1.05% | [2] -11.5% | [3] -14.7% | [4] 10.6% | [5] 6.05% | [6] -3.35%

CCOC(=O)C(CCC(=O)OC)C(=O)OCC
inactive: [1] -2.45% | [2] -1.75% | [3] -32.5% | [4] -28.2% | [5] -5.25% | [6] 1.6%

Cc1cc(N=[N+]=[N-])c2cc3c(cc2n1)OCO3
inactive: [1] -32.2% | [2] -7.5% | [3] -0.4% | [4] -39% | [5] 5.65% | [6] 14%

Cc1cc2c(cc1C=O)C(C)(C)CCC2
inactive: [1] 9.75% | [2] 0.85% | [3] -6.85% | [4] -32.2% | [5] 2.85% | [6] 26.2%

COC(=O)C([O][Ge]([CH3])([CH3])[CH3])c1ccccc1 (stereo unspecified)
inactive: [1] 8.75% | [2] -15.1% | [3] -1.5% | [4] 21.2% | [5] -12.9% | [6] -12.7%

CC12CCC=CC1=CC(=O)CC2 (stereo unspecified)
inactive: [1] 1.35% | [2] 16.5% | [3] 1.05% | [4] 4.65% | [5] -6.8% | [6] 32.9%

CCCN(CCC)S(=O)(=O)c1ccc(NC(=O)OC(c2ccccc2)(c2ccccc2)c2ccccc2)cc1
inactive: [1] 24.1% | [2] -4.3% | [3] 5.4% | [4] 7.95% | [5] -3.7% | [6] 0.95%

CCCCCCCCCCCCCCCCOc1ccc(S(=O)(=O)N/N=c2/sc(-c3ccccc3Cl)nn2C)cc1C(=O)O
inactive: [1] -18.6% | [2] -20.2% | [3] 13.3% | [4] -18.2% | [5] 6.9% | [6] -4.15%

CC(C)N(CCC#N)C(=S)Nc1cccc(C(F)(F)F)c1
inactive: [1] 21.6% | [2] 13.2% | [3] 25.1% | [4] 0.25% | [5] 12.2% | [6] -2.85%
